# Data: paper PMC7862700, “An all-to-all approach to the identification of sequence-specific readers for epigenetic DNA modifications on cytosine”
# Key:
# Experiment in all cases: DAPPL (digital affinity profiling via proximity ligation, sequencing); 10 mM Tris-HCl pH 7.5, 50 mM NaCl, 1 mM DTT, 4% glycerol, room temperature, 30 min; GST-TFs on glutathione beads, 16-mer random dsDNA library, 0.1% formaldehyde crosslink after washing; high values mean tight binding
# Conditions in all cases: protein: recombinant; tags: N-terminal GST; dsDNA, one strand shown
# FLI1 = target: T1, FLI1 (Homo sapiens, UniProt Q01543 1-452)
# T1 sequence: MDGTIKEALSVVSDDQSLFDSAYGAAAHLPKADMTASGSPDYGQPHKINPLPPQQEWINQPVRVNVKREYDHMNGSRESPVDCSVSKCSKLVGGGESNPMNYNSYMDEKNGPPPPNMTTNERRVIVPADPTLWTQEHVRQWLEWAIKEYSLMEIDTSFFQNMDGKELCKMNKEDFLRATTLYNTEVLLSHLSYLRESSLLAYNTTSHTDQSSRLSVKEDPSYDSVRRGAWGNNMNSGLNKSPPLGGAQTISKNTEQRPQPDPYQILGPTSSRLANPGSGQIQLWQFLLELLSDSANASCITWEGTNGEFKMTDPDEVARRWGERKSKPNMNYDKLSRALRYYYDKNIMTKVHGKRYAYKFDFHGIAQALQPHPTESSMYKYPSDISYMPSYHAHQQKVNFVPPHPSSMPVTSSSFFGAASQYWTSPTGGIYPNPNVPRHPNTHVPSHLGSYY
# Method in brief: (§1)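 Human transcription factors were made in yeast as GST fusions, captured on glutathione beads and barcoded with DNA. With a tag-only sample included, the pool was incubated with 200 nmole of a random double-stranded 16-mer DNA library in Tris/NaCl/DTT/glycerol buffer at room temperature for 30 min, then crosslinked with 0.1% formaldehyde after washing, ligated by proximity, amplified and sequenced. For binding signal, each hexamer's read frequency for a factor is divided by its frequency for the tag-only sample.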
# ELK1 = target: T2, ELK1 (Homo sapiens, UniProt P19419 1-428)
# T2 sequence: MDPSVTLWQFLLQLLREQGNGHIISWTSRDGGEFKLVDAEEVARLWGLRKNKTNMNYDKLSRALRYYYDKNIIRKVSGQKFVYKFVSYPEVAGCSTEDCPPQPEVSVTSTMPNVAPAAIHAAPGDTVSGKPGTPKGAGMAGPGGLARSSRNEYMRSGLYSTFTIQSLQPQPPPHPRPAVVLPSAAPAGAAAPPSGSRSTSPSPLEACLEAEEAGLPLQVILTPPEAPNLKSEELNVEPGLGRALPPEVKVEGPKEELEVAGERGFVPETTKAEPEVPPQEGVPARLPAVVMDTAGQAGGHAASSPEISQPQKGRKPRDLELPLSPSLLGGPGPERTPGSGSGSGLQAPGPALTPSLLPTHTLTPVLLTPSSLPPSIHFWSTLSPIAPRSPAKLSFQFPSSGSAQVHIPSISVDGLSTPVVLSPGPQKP
# Method in brief: as §1
# GABPA = target: T3, GABPA (Homo sapiens, UniProt Q06546 1-454)
# T3 sequence: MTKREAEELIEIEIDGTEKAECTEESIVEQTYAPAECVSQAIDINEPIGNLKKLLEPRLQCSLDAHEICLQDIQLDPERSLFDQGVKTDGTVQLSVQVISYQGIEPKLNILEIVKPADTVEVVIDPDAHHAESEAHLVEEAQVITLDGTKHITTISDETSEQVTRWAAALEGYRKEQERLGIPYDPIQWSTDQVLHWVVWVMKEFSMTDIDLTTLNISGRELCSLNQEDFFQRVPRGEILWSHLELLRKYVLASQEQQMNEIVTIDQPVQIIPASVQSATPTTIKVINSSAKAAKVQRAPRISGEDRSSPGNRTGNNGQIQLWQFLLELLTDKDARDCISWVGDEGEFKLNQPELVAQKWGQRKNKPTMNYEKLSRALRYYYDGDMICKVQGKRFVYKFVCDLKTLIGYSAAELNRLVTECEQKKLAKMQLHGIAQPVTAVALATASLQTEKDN
# Method in brief: as §1
# ERG = target: T4, ERG (Homo sapiens, UniProt P11308 1-479)
# T4 sequence: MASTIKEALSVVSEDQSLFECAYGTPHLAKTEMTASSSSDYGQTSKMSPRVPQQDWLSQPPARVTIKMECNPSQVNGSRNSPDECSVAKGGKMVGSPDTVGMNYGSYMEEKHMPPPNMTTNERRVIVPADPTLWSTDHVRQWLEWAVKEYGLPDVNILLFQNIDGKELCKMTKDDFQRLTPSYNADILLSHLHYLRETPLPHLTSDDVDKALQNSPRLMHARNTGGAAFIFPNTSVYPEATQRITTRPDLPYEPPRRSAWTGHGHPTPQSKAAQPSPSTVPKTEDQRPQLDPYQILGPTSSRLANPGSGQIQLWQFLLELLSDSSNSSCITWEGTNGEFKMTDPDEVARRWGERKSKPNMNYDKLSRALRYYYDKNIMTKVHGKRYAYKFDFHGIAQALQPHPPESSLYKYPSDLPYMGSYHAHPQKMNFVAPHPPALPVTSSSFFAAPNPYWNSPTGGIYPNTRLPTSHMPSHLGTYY
# Method in brief: as §1
# ELF1 = ELF1 (Homo sapiens, UniProt P32519 1-619)
# Method in brief: as §1
# EHF = target: T5, EHF (Homo sapiens, UniProt Q9NZC4 1-300)
# T5 sequence: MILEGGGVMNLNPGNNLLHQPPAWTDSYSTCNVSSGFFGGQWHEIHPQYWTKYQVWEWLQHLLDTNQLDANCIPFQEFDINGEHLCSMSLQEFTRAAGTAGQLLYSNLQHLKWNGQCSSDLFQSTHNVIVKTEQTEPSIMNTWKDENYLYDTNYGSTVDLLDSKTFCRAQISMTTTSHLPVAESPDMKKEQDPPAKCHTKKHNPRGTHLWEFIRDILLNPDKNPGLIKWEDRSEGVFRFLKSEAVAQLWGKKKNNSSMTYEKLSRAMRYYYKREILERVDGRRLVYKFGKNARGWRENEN
# Method in brief: as §1
# SPI1 = SPI1 (Homo sapiens, UniProt P17947 1-270)
# Method in brief: as §1
# SPIB = SPIB (Homo sapiens, UniProt Q01892 1-262)
# Method in brief: as §1
# ELK3 = target: T6, ELK3 (Homo sapiens, UniProt P41970 1-407)
# T6 sequence: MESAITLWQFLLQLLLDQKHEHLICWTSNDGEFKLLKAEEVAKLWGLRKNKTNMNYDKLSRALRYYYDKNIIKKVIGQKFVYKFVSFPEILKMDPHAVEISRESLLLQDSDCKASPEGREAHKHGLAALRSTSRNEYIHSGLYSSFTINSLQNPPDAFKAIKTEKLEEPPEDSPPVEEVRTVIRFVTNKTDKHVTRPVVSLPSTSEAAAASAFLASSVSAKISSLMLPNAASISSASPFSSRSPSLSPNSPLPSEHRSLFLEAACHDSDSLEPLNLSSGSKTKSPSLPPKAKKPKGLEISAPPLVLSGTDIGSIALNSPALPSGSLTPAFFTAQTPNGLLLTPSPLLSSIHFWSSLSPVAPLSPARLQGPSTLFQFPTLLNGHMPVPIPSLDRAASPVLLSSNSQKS
# Method in brief: as §1
# ELF1, sequence (P32519 whole entry): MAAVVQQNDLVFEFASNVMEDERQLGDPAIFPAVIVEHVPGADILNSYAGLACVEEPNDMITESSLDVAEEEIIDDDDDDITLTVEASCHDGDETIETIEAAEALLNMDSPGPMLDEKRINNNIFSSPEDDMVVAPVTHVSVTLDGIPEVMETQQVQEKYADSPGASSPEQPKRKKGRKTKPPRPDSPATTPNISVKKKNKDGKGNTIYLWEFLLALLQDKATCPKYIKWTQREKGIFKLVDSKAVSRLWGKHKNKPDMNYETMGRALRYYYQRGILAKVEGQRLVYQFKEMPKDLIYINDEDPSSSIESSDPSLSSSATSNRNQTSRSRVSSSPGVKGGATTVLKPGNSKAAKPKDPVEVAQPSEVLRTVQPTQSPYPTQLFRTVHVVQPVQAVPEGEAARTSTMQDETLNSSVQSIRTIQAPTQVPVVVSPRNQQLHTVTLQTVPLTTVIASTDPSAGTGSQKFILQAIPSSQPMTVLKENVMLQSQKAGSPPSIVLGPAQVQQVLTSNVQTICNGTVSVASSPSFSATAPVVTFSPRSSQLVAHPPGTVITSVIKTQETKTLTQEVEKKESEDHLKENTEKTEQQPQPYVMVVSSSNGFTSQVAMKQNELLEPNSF
# SPIB, sequence (Q01892 whole entry): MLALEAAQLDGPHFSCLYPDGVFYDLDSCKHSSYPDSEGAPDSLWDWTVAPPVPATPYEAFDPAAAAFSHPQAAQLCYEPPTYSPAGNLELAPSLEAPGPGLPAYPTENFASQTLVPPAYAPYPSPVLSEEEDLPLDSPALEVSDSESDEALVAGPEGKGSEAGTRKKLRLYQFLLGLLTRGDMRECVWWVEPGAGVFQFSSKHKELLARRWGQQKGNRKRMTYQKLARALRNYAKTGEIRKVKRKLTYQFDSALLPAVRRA
sequence,measurement,setting,value
ACTTGG,binding signal,FLI1,"1.34 fold enrichment (6-mer frequency, TF over GST control)"
same,binding signal,ELK1,"1.19 fold enrichment (6-mer frequency, TF over GST control)"
same,binding signal,GABPA,"1.15 fold enrichment (6-mer frequency, TF over GST control)"
same,binding signal,ERG,"1.16 fold enrichment (6-mer frequency, TF over GST control)"
same,binding signal,ELF1,"1.34 fold enrichment (6-mer frequency, TF over GST control)"
same,binding signal,EHF,"1.1 fold enrichment (6-mer frequency, TF over GST control)"
same,binding signal,SPI1,"1.21 fold enrichment (6-mer frequency, TF over GST control)"
same,binding signal,SPIB,"1.25 fold enrichment (6-mer frequency, TF over GST control)"
same,binding signal,ELK3,"1.29 fold enrichment (6-mer frequency, TF over GST control)"
